Experimental data: PubChem BioAssay
Activity calls are given as the source filed them.

What was measured:
[1] = binders of probe aFSTL3 on microarray, primary screen, stem cell growth factor project, biochemical, small-molecule microarray, fluorescence 635/667 (AID 1064); conditions: higher = more signal;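 note: measures binding of the biotinylated anti-FSTL3 antibody to printed compounds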
[2] = binders from COS7 lysate, DM2A8 probe, primary screen, torsin A project, cell lysate, small-molecule microarray, fluorescence 635/667 (AID 1065); conditions: higher = more signal, COS7 lysate expressing mutant human TOR1A
[3] = binders of probe aFGF2 on microarray, primary screen, stem cell growth factor project, biochemical, small-molecule microarray, fluorescence 635/667 (AID 1067); conditions: higher = more signal;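 note: measures binding of biotinylated aFGF2 protein to printed compounds on slides; z-score merges feature fluorescence and signal-to-noise across triplicate slides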
[4] = binders of probe aFGF10 on microarray, primary screen, stem cell growth factor project, biochemical, small-molecule microarray, fluorescence 635/667 (AID 1071); conditions: higher = more signal;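 note: score merges 667 nm spot intensity and signal to noise from triplicate slides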
[5] = biological target: Neurogenic locus notch homolog protein 2 (Homo sapiens) (UniProt Q04721); assay: Notch2 binders on small-molecule microarrays, primary screen, biochemical, small-molecule microarray, 635 nm fluorescence, stem cell growth factors (AID 1073); conditions: Notch2 binding, higher = more signal
[6] = biological target: Pro-neuregulin-1, membrane-bound isoform (Homo sapiens) (UniProt Q02297); assay: NRG1 binders on small-molecule microarrays, primary screen, psychiatric disease protein project, biochemical, small-molecule microarray, fluorescence 635/667 (AID 1075); conditions: NRG1 binding, 635 nm fluorescence, higher = more signal;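 note: score combines 667 nm spot fluorescence with signal to noise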
[7] = system: Neuregulin-1 EGF-like domain; assay: binders of neuregulin-1 EGF-like domain, primary screen, biochemical, small-molecule microarray, 635 nm fluorescence (AID 1081); conditions: small-molecule microarray binding, higher = more signal;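 note: binding of the protein to compounds printed on small-molecule microarray slides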
[8] = FRG1 promoter luciferase signal modulators, primary screen, FRG1 inhibition for FSHD, cell-based, C2C12 myotubes, firefly/Renilla luciferase, luminescence (AID 1084); conditions: higher = more signal, called active from +8 up or from −8 down
[9] = binders of probe aFST on microarray, primary screen, stem cell growth factor project, biochemical, small-molecule microarray, fluorescence 635/667 (AID 1086); conditions: higher = more signal;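 note: score merges 667 nm fluorescence with signal-to-noise of each printed compound spot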
[10] = binders of probe aHhip on microarray, primary screen, stem cell growth factor project, biochemical, small-molecule microarray, fluorescence 635/667 (AID 1087); conditions: higher = more signal;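 note: score merges spot fluorescence at 667nm with spot signal to noise ratio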
[11] = system: PRMT1 (protein arginine N-methyltransferase 1); assay: PRMT1 binders on small-molecule microarrays, primary screen, biochemical, small-molecule microarray, 635 nm fluorescence (AID 1088); conditions: small-molecule microarray binding, higher = more signal;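 note: binding of Prmt1 protein to compounds spotted on small-molecule microarray slides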
[12] = yeast growth modulation, basal conditions, primary screen, YJM789 clinical isolate, OD600, 24 h (AID 1089);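 note: growth of clinical yeast isolate S. cerevisiae YJM 789 seeded 1000 cells per well; test concentration not given here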; conditions: S. cerevisiae YJM789 growth, higher = more signal, called active from +8 up or from −8 down
[13] = fission yeast growth modulation, primary screen, strain 972, OD600, 24 h, no modulator (AID 1090);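 note: basal condition with compound alone and no growth modifier present; test concentration not given here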; conditions: S. pombe 972 growth, higher = more signal, called active from +8 up or from −8 down
[14] = S. cerevisiae growth modulation with rapamycin, primary screen, strain BY4716, OD600, 96 h (AID 1091); conditions: higher = more signal, called active from +8 up or from −8 down; note: test concentration not given here
[15] = biological target: Torsin-1A-interacting protein 2 (Homo sapiens) (UniProt Q8NFQ8); assay: LULL1 binders on small-molecule microarray, primary screen, cell lysate, human LULL1 lysate, 635/667 nm fluorescence (AID 1092); conditions: hLULL1 lysate binding, 635 nm fluorescence, higher = more signal;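 note: probe is lysate of COS7 cells overexpressing human LULL1; score merges per-feature 667 nm fluorescence with signal-to-noise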
[16] = E. coli growth modulation, two-sided OD650, primary screen, E. coli filamentation project, strain DRC41, 24 h (AID 1093); conditions: OD650, 24 h, higher = more signal, called active from +8 up or from −8 down;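 note: MC1000 strain lacking acrAB efflux and sulA so SOS filamentation is blocked; test concentration not given here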
[17] = small-molecule microarray binders of probe aLefty2, primary screen, biochemical, biotinylated probe, 635/667 nm fluorescence (AID 1094); conditions: higher = more signal;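 note: score merges spot fluorescence near 667 nm with spot signal-to-noise ratio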
[18] = system: Noggin (protein binding on small-molecule microarray); assay: Noggin binders on small-molecule microarray, primary screen, biochemical, 635/667 nm fluorescence (AID 1095); conditions: 635 nm fluorescence, higher = more signal;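 note: score merges 667 nm feature fluorescence with signal to noise over triplicate slides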
[19] = biological target: Neurogenic locus notch homolog protein 3 (Homo sapiens) (UniProt Q9UM47); assay: NOTCH3 binders on small-molecule microarray, primary screen, biochemical, 635/667 nm fluorescence (AID 1096); conditions: NOTCH3 binding, 635 nm fluorescence, higher = more signal
[20] = small-molecule microarray binders of probe aEGFR, primary screen, biochemical, biotinylated probe, 635/667 nm fluorescence (AID 1097); conditions: higher = more signal;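 note: probe is a biotinylated anti-EGFR antibody binding compounds printed on slides; score combines fluorescence near 667 nm and signal to noise of each spot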

Sequence of Neurogenic locus notch homolog protein 3 (Homo sapiens) (Q9UM47 whole entry, looked up): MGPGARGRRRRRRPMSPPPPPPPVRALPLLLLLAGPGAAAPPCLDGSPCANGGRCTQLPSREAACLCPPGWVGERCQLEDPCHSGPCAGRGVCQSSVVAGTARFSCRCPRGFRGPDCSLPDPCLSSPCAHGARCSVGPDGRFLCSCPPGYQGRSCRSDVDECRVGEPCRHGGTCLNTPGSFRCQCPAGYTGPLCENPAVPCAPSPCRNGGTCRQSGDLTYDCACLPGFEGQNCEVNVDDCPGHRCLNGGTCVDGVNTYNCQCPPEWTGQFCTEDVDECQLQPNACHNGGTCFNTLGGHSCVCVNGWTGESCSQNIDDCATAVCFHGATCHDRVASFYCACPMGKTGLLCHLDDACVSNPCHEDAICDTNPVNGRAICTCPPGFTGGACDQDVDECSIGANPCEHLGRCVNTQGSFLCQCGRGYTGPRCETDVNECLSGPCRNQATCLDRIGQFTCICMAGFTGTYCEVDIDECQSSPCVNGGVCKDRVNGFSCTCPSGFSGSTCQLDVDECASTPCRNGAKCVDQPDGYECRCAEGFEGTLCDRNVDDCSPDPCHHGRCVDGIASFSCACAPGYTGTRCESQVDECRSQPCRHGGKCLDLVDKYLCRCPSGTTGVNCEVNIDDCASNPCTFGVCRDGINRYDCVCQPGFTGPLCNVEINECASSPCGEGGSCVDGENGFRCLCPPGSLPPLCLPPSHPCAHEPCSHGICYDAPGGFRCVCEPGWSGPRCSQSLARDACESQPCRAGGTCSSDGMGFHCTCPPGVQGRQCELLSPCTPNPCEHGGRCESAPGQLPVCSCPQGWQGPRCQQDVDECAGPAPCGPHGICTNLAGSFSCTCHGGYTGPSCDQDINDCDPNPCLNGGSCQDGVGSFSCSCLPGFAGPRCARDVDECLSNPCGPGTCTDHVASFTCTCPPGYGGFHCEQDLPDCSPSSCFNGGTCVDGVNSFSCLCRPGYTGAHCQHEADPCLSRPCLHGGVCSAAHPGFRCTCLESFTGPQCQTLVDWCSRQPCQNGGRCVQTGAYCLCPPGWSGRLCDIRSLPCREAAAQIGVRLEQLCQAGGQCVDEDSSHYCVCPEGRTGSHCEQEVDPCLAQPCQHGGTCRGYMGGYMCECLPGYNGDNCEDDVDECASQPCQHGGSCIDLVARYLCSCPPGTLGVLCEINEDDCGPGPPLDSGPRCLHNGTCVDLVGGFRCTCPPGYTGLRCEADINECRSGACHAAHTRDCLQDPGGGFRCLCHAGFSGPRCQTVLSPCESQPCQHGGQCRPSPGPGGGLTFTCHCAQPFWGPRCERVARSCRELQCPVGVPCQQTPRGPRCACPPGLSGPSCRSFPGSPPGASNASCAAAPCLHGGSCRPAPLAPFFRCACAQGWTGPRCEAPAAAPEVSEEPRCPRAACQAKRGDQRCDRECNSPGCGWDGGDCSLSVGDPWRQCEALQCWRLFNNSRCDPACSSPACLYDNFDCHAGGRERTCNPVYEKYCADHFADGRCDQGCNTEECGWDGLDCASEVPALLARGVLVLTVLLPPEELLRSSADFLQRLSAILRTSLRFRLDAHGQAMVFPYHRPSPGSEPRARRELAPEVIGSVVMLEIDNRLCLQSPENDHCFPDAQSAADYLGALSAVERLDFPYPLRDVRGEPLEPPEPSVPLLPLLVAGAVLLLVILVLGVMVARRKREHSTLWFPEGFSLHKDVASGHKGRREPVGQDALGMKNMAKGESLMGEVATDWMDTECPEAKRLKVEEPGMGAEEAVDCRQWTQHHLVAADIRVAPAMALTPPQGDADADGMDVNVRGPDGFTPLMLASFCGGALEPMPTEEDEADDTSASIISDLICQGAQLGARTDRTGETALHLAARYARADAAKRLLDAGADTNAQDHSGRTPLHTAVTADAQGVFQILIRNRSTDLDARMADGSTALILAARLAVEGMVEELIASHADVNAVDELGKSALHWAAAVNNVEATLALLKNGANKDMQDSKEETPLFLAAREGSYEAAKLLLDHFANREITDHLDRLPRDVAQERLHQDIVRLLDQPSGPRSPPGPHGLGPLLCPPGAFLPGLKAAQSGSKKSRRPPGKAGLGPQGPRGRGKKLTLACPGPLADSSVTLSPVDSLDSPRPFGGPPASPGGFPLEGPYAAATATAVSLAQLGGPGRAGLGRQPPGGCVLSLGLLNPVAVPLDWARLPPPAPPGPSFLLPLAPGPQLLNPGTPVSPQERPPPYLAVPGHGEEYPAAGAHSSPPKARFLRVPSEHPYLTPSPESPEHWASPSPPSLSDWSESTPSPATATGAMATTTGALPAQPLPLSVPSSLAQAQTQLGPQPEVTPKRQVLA
Sequence of Torsin-1A-interacting protein 2 (Homo sapiens) (Q8NFQ8 whole entry, looked up): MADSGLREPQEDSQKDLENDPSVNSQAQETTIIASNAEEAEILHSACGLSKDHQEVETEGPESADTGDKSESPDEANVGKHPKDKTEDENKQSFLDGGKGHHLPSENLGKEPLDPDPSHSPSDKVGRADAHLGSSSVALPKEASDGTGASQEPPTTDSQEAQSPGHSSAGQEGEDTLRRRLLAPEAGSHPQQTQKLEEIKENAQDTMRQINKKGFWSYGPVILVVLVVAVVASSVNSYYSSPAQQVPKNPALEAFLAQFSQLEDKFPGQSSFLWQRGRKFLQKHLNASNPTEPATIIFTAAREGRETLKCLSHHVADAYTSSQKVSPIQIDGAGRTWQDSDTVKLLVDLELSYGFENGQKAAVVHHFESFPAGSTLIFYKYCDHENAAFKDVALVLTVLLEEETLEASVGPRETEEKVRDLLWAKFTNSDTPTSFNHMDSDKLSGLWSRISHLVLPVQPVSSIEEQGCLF
Sequence of Pro-neuregulin-1, membrane-bound isoform (Homo sapiens) (Q02297 whole entry, looked up, the tested form may be a part, canonical isoform): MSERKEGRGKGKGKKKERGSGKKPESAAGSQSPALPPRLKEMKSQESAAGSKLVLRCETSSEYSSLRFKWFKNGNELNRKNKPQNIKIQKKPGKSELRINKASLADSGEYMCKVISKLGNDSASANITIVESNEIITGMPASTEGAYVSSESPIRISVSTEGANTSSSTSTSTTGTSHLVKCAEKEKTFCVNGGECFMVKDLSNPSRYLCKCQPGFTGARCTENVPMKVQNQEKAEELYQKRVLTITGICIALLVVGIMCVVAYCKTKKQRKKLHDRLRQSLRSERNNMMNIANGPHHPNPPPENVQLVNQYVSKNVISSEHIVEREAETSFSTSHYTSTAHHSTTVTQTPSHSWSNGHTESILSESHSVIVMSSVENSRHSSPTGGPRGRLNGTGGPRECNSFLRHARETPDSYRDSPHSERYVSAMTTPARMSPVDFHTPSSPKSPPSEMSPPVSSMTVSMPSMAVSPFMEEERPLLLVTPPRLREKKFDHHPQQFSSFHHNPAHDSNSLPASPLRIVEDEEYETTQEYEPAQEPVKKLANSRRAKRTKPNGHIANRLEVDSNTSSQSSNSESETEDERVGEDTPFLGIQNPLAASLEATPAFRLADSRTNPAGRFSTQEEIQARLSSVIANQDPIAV

SMILES	composite z-score [1]	composite z-score [2]	composite z-score [3]	composite z-score [4]	composite z-score [5]	composite z-score [6]	composite z-score [7]	z-score [8]	composite z-score [9]	composite z-score [10]	composite z-score [11]	z-score [12]	z-score [13]	z-score [14]	composite z-score [15]	z-score [16]	composite z-score [17]	composite z-score [18]	composite z-score [19]	composite z-score [20]
CCOC(=O)NN=C1C[C@@H](O)[C@@H](O)[C@@H]2[C@@H]3C(=O)N(C[C@@H]4CCCO4)C(=O)[C@@H]3CC[C@H]12	-0.548	-0.274	-0.0217	0.217	0.701	0.203	0.34	0.577 (inactive)	-0.0482	-0.143	0.611	-1.43 (inactive)	-0.318 (inactive)	-0.0602 (inactive)	0.448	0.416 (inactive)	-0.179	0.481	0.411	-0.0668
CC(C)[C@H](NC(=O)OC(C)(C)C)[C@@H](O)CC(=O)C(C)(C)C	-0.507	0.205	0.0103	0.209	0.541	-0.144	-0.295	0.46 (inactive)	0.0986	0.107	-0.377	0.24 (inactive)	0.0646 (inactive)	0.552 (inactive)	0.0487	0.782 (inactive)	-0.215	0.838	-0.0208	0.0514
C=CC[C@@H]1C=C[C@H](ON=C2C[C@@H](O)[C@@H](O)[C@@H]3[C@@H]4C(=O)N(CC)C(=O)[C@@H]4CC[C@@H]23)[C@@H](CO)O1	-0.416	1.86	-0.0793	0.228	-0.395	-0.417	-0.33	1.15 (inactive)	0.245	-0.0994	0.245	0.442 (inactive)	-0.376 (inactive)	0.445 (inactive)	-0.004	-0.876 (inactive)	-0.0736	0.107	-0.724	-0.119
O=C1[C@H]2CCn3c(=O)n(-c4ccccc4)c(=O)n3[C@H]2[C@H](O)[C@@H]2O[C@H]12	-0.561	-0.0619	-0.0667	0.328	0.164	1.63	-0.125	-0.217 (inactive)	-0.0545	-0.305	-0.0775	0.689 (inactive)	-0.41 (inactive)	-0.206 (inactive)	-0.29	-0.0475 (inactive)	-0.225	0.224	-0.281	-0.181
CC1(C)O[C@H]2O[C@H]([C@H](O)CON=C3[C@H]4CCn5c(=O)n(-c6ccccc6)c(=O)n5[C@H]4[C@H](O)[C@@H]4O[C@H]34)[C@H](O)[C@H]2O1	-0.278	0.0391	-0.154	0.157	0.0872	0.762	-0.431	-0.027 (inactive)	-0.081	-0.0994	-0.626	-0.638 (inactive)	-0.347 (inactive)	-0.215 (inactive)	-0.122	0.321 (inactive)	-0.212	0.426	-0.412	-0.219
CC=CC1=C(CO)[C@H](O)[C@H]2O[C@H]2[C@@H]1O	-0.267	0.112	-0.0425	0.192	0.486	-0.356	0.592	0.746 (inactive)	0.133	0.154	0.028	0.285 (inactive)	1.03 (inactive)	-0.258 (inactive)	0.0048	0.712 (inactive)	-0.221	0.59	0.429	-0.128
COC(=O)[C@H](C)NC(=O)CCC1CC(OC(=O)NCc2ccc3c(c2)OCO3)CC2(CCCC(COC(=O)NCCc3ccc(Cl)cc3)O2)O1 (stereo not given in full)	-0.592	-0.406	-0.0812	0.218	0.576	0.212	0.562	0.628 (inactive)	0.17	-0.126	0.898	0.341 (inactive)	0.744 (inactive)	-0.529 (inactive)	0.945	0.181 (inactive)	-0.14	0.621	0.67	-0.0675
CC(C)[C@@H](OCc1ccccc1)[C@H](C)C=NO[C@@H](C)c1cn([C@H](CO)Cc2ccccc2)nn1	-0.474	0.384	0.491	0.175	0.301	-0.236	-0.419	0.193 (inactive)	0.155	-0.175	0.195	-2.32 (inactive)	-3.21 (inactive)	-1.14 (inactive)	0.559	0.96 (inactive)	-0.186	0.803	0.543	-0.128
C[C@]12CCC3c4ccc(OCC5CO5)cc4CCC3C1CC[C@@H]2O (stereo not given in full)	0.157	0.258	-0.0415	0.381	1.04	0.703	1.07	1.05 (inactive)	0.473	-0.0994	0.205	0.199 (inactive)	-4.77 (inactive)	-0.494 (inactive)	2.11	0.392 (inactive)	0.124	0.0768	0.162	0.0025
CC1(C)O[C@H]2OC([C@H](O)CON3C(=O)c4ccccc4C3=O)[C@H](O)[C@H]2O1 (stereo not given in full)	-0.437	-0.0068	-0.175	0.0685	0.335	0.166	0.0939	0.516 (inactive)	0.169	-0.374	0.318	-0.702 (inactive)	-0.344 (inactive)	-0.425 (inactive)	-0.061	0.742 (inactive)	-0.0561	0.441	0.419	0.0434
